# From PubChem
# Compounds with a hit are over-represented: about 2.8% of the library has one in this group of screens.
# KDM5B inh – Primary screen for KDM5B Histone Demethylases FDH-coupled qHTS | 220,000 compounds, 2.6% hits | Lysine-specific demethylase 5B (Homo sapiens), Q9UGL1 | KDM5B demethylase, FDH-coupled NADH fluorescence (FDH is formaldehyde dehydrogenase) | AID 1347165, 2019 | Potency, µM (titrated, usually from 57.7 µM), usual class: inhibitors; note: potency is the fitted concentration of half-maximal effect; 0% is about no effect; nearly all actives have a fitted effect of over 70% in size
#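 KDM5BΔAP (200 nM final) in 50 mM HEPES pH 7.5, 0.01% Tween-20 was preincubated 10 min at RT with compound over a concentration range. Substrate mix (H3K4me3 12.5 µM, α-KG 25 µM, Fe²⁺, ascorbate, NAD⁺, FDH) was added, and NADH fluorescence change over 30 min gave dose-response curves.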
# SNCA expr inh – Primary qHTS assay for inhibitors of alpha-synuclein gene (SNCA) expression. Potency, µM (highest dose often 57.2 µM), for the others: at the highest dose activity change, negative = inhibition, hits mostly inhibitors. HEK-293 SNCA-luciferase knock-in, luminescence, 24 h. 140,000 compounds, 0.17% hits. AID 1671194, 2021;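 note: potency is the fitted concentration of half-maximal effect; plate controls were DMSO cells for no effect and cell-free wells for full effect; nearly all actives have a fitted effect of over 45% in size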
# IP6K1 inh – Primary qHTS assay for small molecule inhibitors of Inositol hexaphosphate kinase 1 (IP6K1). Inositol hexakisphosphate kinase 1 (Homo sapiens), Q92551. IP6K1 kinase, ADP-Glo luminescence, 2 h; hits give low values. activity change, % (series mostly up to about 58 µM). 140,000 compounds, 0.81% hits. AID 1645851, 2021; in the data active = activity change below about -25%; note: % is set by controls: 0 for no effect and ±100 for the full control effect
# Target sequence (Q92551 whole entry, looked up): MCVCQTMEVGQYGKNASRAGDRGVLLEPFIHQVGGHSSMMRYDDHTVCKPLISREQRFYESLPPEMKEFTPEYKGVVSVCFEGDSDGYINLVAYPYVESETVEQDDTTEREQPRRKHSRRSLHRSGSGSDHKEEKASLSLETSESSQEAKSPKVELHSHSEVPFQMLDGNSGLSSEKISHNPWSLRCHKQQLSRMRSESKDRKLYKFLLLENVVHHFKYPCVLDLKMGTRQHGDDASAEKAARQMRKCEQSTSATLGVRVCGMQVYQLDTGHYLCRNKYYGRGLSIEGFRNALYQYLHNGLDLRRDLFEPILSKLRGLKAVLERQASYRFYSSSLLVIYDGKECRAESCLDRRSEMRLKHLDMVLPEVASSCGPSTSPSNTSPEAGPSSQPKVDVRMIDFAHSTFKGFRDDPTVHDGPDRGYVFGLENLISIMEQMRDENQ
#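 ADP-Glo luminescence measures ADP made by human IP6K1 during a 2 h RT reaction with ATP/IP6 (mix at 1.3 mM/130 uM); top library doses 57.5 and 19.1 uM final.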
# HEK293 viab – GF-AFC viability counterscreen for inhibitors of alpha-synuclein gene (SNCA) expression | HEK-293-SNCA-luc viability, GF-AFC fluorescence, 24 h | Potency, µM (series often up to 57.1 µM), for the others: at the highest dose activity change, negative = cytotoxicity, most hits filed as cytotoxic | 150,000 compounds, 0.12% hits | AID 1671193, 2021;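 note: potency is the fitted concentration of half-maximal effect; 0% = DMSO-treated cells and -100% = medium-only wells without cells; nearly all actives have a fitted effect of over 30% in size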
#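 HEK-293-SNCA-luc cells (1500/well) plated 24 h, then exposed 24 h to a dilution series; GF-AFC added 30 min at 37C, fluorescence 405/540 nm; normalised to medium-only and DMSO wells, Hill fit.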
# Active calls of the source: *; i = inactive; u = inconclusive; x = not tested or not shown; [ ] = remark or other dose. Unless noted, calls come from the whole dose curve; as a rule, active = well fitted curve in the direction sought with a large enough effect; inconclusive = small, poorly fitted or top-dose-only effect, or another doubt; inactive = no such curve, though single readings can be large; an effect the other way counts as inactive or inconclusive.
SMILES,KDM5B inh,SNCA expr inh,IP6K1 inh,HEK293 viab
O=C1NCc2ccccc2CC12CCCN2Cc1ccnc2ccccc12 (configuration not stated),50.1µM*,u,-9.4,8.0%
O=C(NCC(O)c1ccc(F)c(F)c1)Nc1cccc(Cl)c1Cl (configuration not stated),i,x,x,x
O=C1c2cc(N3CCOCC3)nc(-c3cccc(F)c3)c2CN1Cc1ccccc1,31.6µM*,-25.7%[87.6 µM],10.6,5.9%[87.6 µM]
O=[S+]([O-])(c1ccc(Cl)cc1)c1nnn2c1nc(NCc1ccncc1)c1ccccc12,89.1µM*,35.3%,-2.4,8.2%
O=c1c(-c2cccs2)nc2cnc(N3CCNCC3)nc2n1Cc1cccs1,x,17.8µM*,x,u
Clc1ccc(CN2CCC[C@H]2c2nc(-c3ccc(N4CCOCC4)nc3)no2)cc1,35.5µM*,2.4%[87.6 µM],24.8,-8.7%[87.6 µM]
c1ccc2cc(-c3noc([C@@H]4Cc5nc[nH]c5CN4CC4CCCCC4)n3)ccc2c1,28.2µM*,39.6%[87.6 µM],11.4,-11.7%[87.6 µM]
O=C(N[C@H]1CCN2C(=O)N(c3cccc4nsnc34)C(=O)[C@@H]2C1)c1ccnc(Cl)c1,28.2µM*,16.2%,10.0,1.5%
COc1cccc2c1cc1c(=O)n(CC(=O)N3CCN(c4cc(Cl)ccc4C)CC3)nc(C)n12,u,18.9%,-8.4,3.3%
CN(C)C[C@@H]1CN(S(C)(=O)=O)C[C@H]1NC(=O)c1ccncc1,i,13.1%,26.1,-2.9%
O=C1/C(=C/c2ccc(Cl)c(Cl)c2)C(c2ccccc2)Oc2ccccc21 (configuration not stated),i,x,x,x
N#Cc1ccc2nc([C@H]3CCN(Cc4ccccn4)C3)[nH]c2c1,35.5µM*,-12.1%[87.6 µM],6.9,-6.7%[87.6 µM]
Cc1ccc(Cn2cc(-c3ccncc3)cc2C(=O)NCC2CC2)cc1,35.5µM*,10.0%,-0.3,2.6%
Cc1nc(NC(=O)C(C)Sc2nnc(-c3ccccc3F)n2C(C)C)sc1C (configuration not stated),i,x,x,x
CC1(COc2ccccc2)COc2ccc(C(=O)Nc3ccc4[nH]ccc4c3)cc2N1 (configuration not stated),u,-24.0%[87.6 µM],2.8,-22.2%[87.6 µM]
Cc1ccc(S(=O)(=O)N(C)CC(=O)OCc2coc(-c3cccs3)n2)cc1,i,x,x,x
O=C(NCc1ccc(Cl)cc1)c1cc2n(n1)CC(c1ccc3c(c1)OCO3)OC2 (configuration not stated),28.2µM*,u,-2.1,u
CCOC(=O)c1cc(-c2ccc(C)cc2)n(CCC(=O)Nc2nc3c(C)cccc3s2)c1C,u,14.1µM*,5.4,-11.4%
C=CCO[C@@H]1CCN2C(=O)c3cc(-c4ccc(OC)cc4)ccc3NC(=O)[C@H]12,35.5µM*,2.9%[87.6 µM],-16.9,-2.2%[87.6 µM]
COc1cc(-c2nc(-c3c(C)noc3C)cc3c2cc(C)n3CCN(C)C)ccn1,31.6µM*,-0.3%[87.6 µM],-8.4,-10.0%[87.6 µM]
Cc1ccc(NC(=O)c2cc3n(n2)CC(c2ccc4c(c2)OCO4)OC3)cc1Cl (configuration not stated),28.2µM*,0.9%,-7.3,3.8%
O=C(NCc1nnc2c(-c3nc(C4CC4)no3)cccn12)C1CCCC1,28.2µM*,-9.3%,0.5,-3.3%
COc1ccc(CC(=O)NC2CCN(Cc3cccc(-c4cccs4)c3)CC2)cc1,x,-2.3%,21.3,-4.3%[12.5 µM]
Cc1c(C(=O)c2ccccc2)oc2cc(NC(=O)c3cccnc3)ccc12,i,x,x,x
O=C1CN(Cc2ccc(-c3ccccc3)cc2)CCN1c1ccc(Cl)nn1,i,7.2%,17.3,9.6%
SMILES,KDM5B inh,SNCA expr inh,IP6K1 inh,HEK293 viab
CN(C)C[C@@H]1CN(c2ncccn2)C[C@H]1NC(=O)c1ccnn1C,28.2µM*,u,6.8,-3.5%
FC(F)(F)c1cccc(Nc2cnc3ccc(N4CCOCC4)nn23)c1,35.5µM*,-21.8%[87.6 µM],-12.8,11.9%[87.6 µM]
Cc1cc(C)c([S+](=O)([O-])c2nnn3c2nc(NCc2ccncc2)c2ccccc23)c(C)c1,u,-20.6%,7.4,-4.4%
O=[S+]([O-])(c1cccs1)N1CCN(c2nc3ncccc3o2)CC1,i,5.3%,-6.1,18.5%
CC1=C[C@@H](CNC(=O)COc2ccccc2)[C@H](C(C)C)C[C@H]1CC(=O)N1CCN(C)CC1,i,-8.1%,-6.1,-8.4%
Fc1ccc(-c2nc(-c3cccs3)c(-c3cccs3)[nH]2)cc1,u,-5.0%,-6.3,-11.0%
CC1(CNc2ccccc2)COc2ccc(C(=O)NCCc3ccccn3)cc2N1 (configuration not stated),22.4µM*,34.1%[87.6 µM],-14.8,4.8%[87.6 µM]
COCC1CN(C(=O)c2nccn2C)CC12CCNCC2 (configuration not stated),25.1µM*,6.0%,26.0,1.1%
COCCNC(=O)c1cc(Br)cn2ccnc12,39.8µM*,21.2%[87.6 µM],-5.4,5.4%[87.6 µM]
Cc1ccc(NC(=O)c2cc(=O)c3ccc(C)c(C)c3o2)cc1,i,x,x,x
Cc1cc(C(=O)O)ccc1-c1ccc(C=C(C#N)C#N)o1,i,x,x,x
COc1ccccc1CN1CCc2nc(C(=O)Nc3ccc(Cl)cc3)oc2CC1,35.5µM*,u,16.9,u
COc1ccc(C(C)=O)cc1CO/N=C/c1ccccc1Cl,i,x,x,x
CNc1ncccc1C(=O)N[C@@H]1COCC[C@@H]1OCc1ccccc1,28.2µM*,4.0%,5.3,4.9%
O=C(N[C@H]1CCN2C(=O)c3cc(-c4cccs4)ccc3NC(=O)[C@H]12)C1CCCC1,39.8µM*,-3.7%[87.6 µM],-4.7,-1.8%[87.6 µM]
CS(=O)(=O)c1ccc(CN2CCN3C(=O)N(Cc4ccccn4)C[C@H]3C2)cc1,28.2µM*,-8.8%[87.6 µM],-8.8,1.4%[87.6 µM]
O=C(Cc1ccc2c(c1)OCO2)N1CCc2c(n(CCOc3ccccc3)n(-c3ccccc3)c2=O)C1,i,-14.1%,18.0,-6.9%
COCCN1C(=O)c2ccccc2C(C(=O)NCc2ccccc2OC)C12CCCC2 (configuration not stated),17.8µM*,-16.3%,12.4,4.4%
O=C(O)c1ccc(CN2Cc3[nH]cnc3C[C@H]2c2nc(-c3ccc(F)cc3)no2)cc1,u,36.3%[87.6 µM],11.7,12.0%[87.6 µM]
